A short description of assay [1]: NCI Yeast Anticancer Drug Screen. Data for the rad50 strain (AID 155).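 Note: 0% = growth of vehicle-only cultures of the same strain.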 The note with it: S. cerevisiae rad50 strain growth inhibition; at 50.0 µM; hits give high values. In short, it runs like this:
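Readout: growth inhibition relative to vehicle-treated cultures. Compound exposure was carried out in a genetically defined yeast strain deficient in DNA damage repair.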

Assay [2] is described as follows: NCI Yeast Anticancer Drug Screen. Data for the mec2-1 strain (AID 157). The note with it: S. cerevisiae mec2-1 strain, at 50.0 µM, hits give high values. In short, it runs like this: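 Yeast mec2-1 mutant treated with compound. Readout: growth inhibition vs vehicle controls.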
Assay [3] in a line: NCI Yeast Anticancer Drug Screen. Data for the sgs1 mgt1 strain (AID 161).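 Note: 0% = growth of cultures given vehicle only.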 Conditions: S. cerevisiae sgs1 mgt1 strain, at 50.0 µM, hits give high values. Summed up: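 Mutant yeast exposed to compound; growth scored against vehicle-only wells.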
Assay [4] is described as follows: NCI Yeast Anticancer Drug Screen. Data for the bub3 strain (AID 167). The note with it: S. cerevisiae bub3 mutant strain, at 50.0 µM, hits give high values. In short, it runs like this:
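Readout: yeast growth inhibition, expressed relative to vehicle-only wells. The test organism is a mutant strain from a panel with lesions in DNA repair or checkpoint genes.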

Assay [5] in a line: NCI Yeast Anticancer Drug Screen. Data for the mlh1 rad18 strain (AID 175). Conditions: S. cerevisiae mlh1 rad18 strain growth inhibition; at 50.0 µM; hits give high values. In short, it runs like this:
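Yeast w/ defined DNA-repair lesions; compound exposure; growth vs vehicle controls → % inhibition.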

Each structure is given as a SMILES string. This is part of a sample that, as a whole, favours compounds with a hit. Of some 79,000 tested, about 15% had one in any assay. Values without a mark were called inactive. Active and inactive are the calls of the source. Cut-off read from the data, not from the text of the source: active = growth inhibition above about 70%; inactive = the rest.

Consider `Cc1ccc(Oc2ccc3c(c2)CN(C)CC3)cc1`, for which the growth inhibition in assay [1] was 93.8% (active); in assay [2], 90.5% (active); in assay [3], 96.8% (active); in assay [4], 96.6% (active); in assay [5], 95.7% (active).

For the molecule `O=C(O)c1ccccc1/C=N\NC(=S)NC1CN2CCC1CC2` (stereo not given), the growth inhibition in assay [1] was 9.45%; in assay [2], 6.25%; in assay [3] it was 6.85%; in assay [4], 34.6%; in assay [5] it was -18.6%.

For `CC1NC1(c1ccccc1)n1ccnc1` (stereo not given), the growth inhibition was 13.4% in assay [1]; -18.1% in assay [2]; 5.8% in assay [3]; 11.4% in assay [4]; 3.4% in assay [5].

`Cc1ccc(C(=O)Nc2ccc(CP(=O)(O)O)cc2)cc1NC(=O)c1cccc(NC(=O)Nc2cccc(C(=O)Nc3cc(C(=O)Nc4ccc(CP(=O)(O)O)cc4)ccc3C)c2)c1`: the growth inhibition was -0.5% in assay [1]; 0.95% in assay [2]; 3.6% in assay [3]; -1.55% in assay [4]; -9.25% in assay [5].

Regarding `O=C=Nc1ccc(Cl)cc1`, the growth inhibition in assay [1] was -10.2%; in assay [2], -14.9%; in assay [3], -8.3%; in assay [4] it was -2.45%; in assay [5], -15.9%.

Take `CC(C)(C)c1cc(C=C(C#N)C#N)cc(C(C)(C)C)c1O`: the growth inhibition in assay [1] is 4.3%; in assay [2], 10.6%; in assay [3] it was 7.55%; in assay [4] it was 48.6%; in assay [5], 6.45%.

For `COc1cc(-c2ccc(N)c(OC)c2)ccc1N`, the growth inhibition in assay [1] is 26.7%; in assay [2], 7.9%; in assay [3], 20.2%; in assay [4] it was -2.45%; in assay [5], 30.1%.

Take `O=C(O)C1C2Cc3ccccc3C1c1ccccc12` (stereo not given): the growth inhibition is -1.6% in assay [1]; -7.55% in assay [2]; 0.95% in assay [3]; -13.7% in assay [4]; -10% in assay [5].

As for `O=C(O)[C@H](O)[C@@H](O)C(=O)O.[Pb]`, the growth inhibition in assay [1] was 7.05%; in assay [2] it was -4.35%; in assay [3] it was -2.9%; in assay [4] it was 6.85%; in assay [5], -9.2%.

Turning to `O=C(CC(=O)c1ccccc1)c1ccccc1.O=C(CC(=O)c1ccccc1)c1ccccc1.[Pd]`, the growth inhibition in assay [1] is 20.5%; in assay [2] it was 4.9%; in assay [3] it was 6.7%; in assay [4] it was 6.05%; in assay [5], 19.8%.

On to `CCC(=O)OC1(c2ccccc2)CCN(C/C=C/c2cccc3ccccc23)CC1`, for which the growth inhibition in assay [1] is 86.3% (active); in assay [2], 76.2% (active); in assay [3], 89% (active); in assay [4] it was 83% (active); in assay [5] it was 87.2% (active).

For the molecule `O=C(Cl)C(Br)Cc1ccccc1` (stereo not given), the growth inhibition in assay [1] is 11.9%; in assay [2], -19.4%; in assay [3], 0.95%; in assay [4], 28.6%; in assay [5], 2.1%.

As for `CCC[CH2][Sn]([CH2]CCC)([CH2]CCC)[CH2]CCNCCCN(C)C`, the growth inhibition was 99.3% (active) in assay [1]; 99.7% (active) in assay [2]; 99.5% (active) in assay [3]; 98.8% (active) in assay [4]; 99.2% (active) in assay [5].

Turning to `CN(C1CCCC1)C1CCCC1`, the growth inhibition is -27.1% in assay [1]; -25.9% in assay [2]; -24.1% in assay [3]; 2.25% in assay [4]; -7.7% in assay [5].

As to `S=C1c2ccc(Cl)cc2-n2cnnc2C2CSCN12` (stereo not given), the growth inhibition in assay [1] is -4.1%; in assay [2] it was 10.8%; in assay [3], 7.9%; in assay [4] it was -6.1%; in assay [5], 26.4%.

Take `CCCCP(=O)(CCCC)CCCC.CCCCP(=O)(CCCC)CCCC.CCCCP(=O)(CCCC)CCCC.CCCCP(=O)(CCCC)CCCC.[Mn+2].[O-][Cl+3]([O-])([O-])O`: the growth inhibition was 13.3% in assay [1]; -57.7% in assay [2]; -24.6% in assay [3]; -21.9% in assay [4]; -17.9% in assay [5].

As for `N.N.N.O=[N+]([O-])[O-].O=[N+]([O-])[O-].O=[N+]([O-])[O-].O=[N+]([O-])[O-].[Co+3]`, the growth inhibition in assay [1] is 11.6%; in assay [2], 20.7%; in assay [3] it was 25.5%; in assay [4], 11.8%; in assay [5] it was -1.35%.

For `[Fe+2].[c-]1[c-][c-][cH-][c-]1.[c-]1[c-][c-][cH-][c-]1.c1cc[c]([Pb]([c]2ccccc2)[c]2ccccc2)cc1`, the growth inhibition is 66.5% in assay [1]; 85% (active) in assay [2]; 83.9% (active) in assay [3]; 78.3% (active) in assay [4]; 87.8% (active) in assay [5].

As for `O=C(CC(=O)c1ccccc1)c1ccccc1.[Tl]`, the growth inhibition in assay [1] is 96.2% (active); in assay [2], 91.5% (active); in assay [3], 97.5% (active); in assay [4] it was 88.7% (active); in assay [5], 98.1% (active).

As to `N[C@@H]1CCCC[C@@H]1N.O=P([O-])([O-])CN(CP(=O)([O-])[O-])CP(=O)([O-])[O-].[Pt+2]`, the growth inhibition in assay [1] is -5.05%; in assay [2], -6.4%; in assay [3] it was -10.2%; in assay [4], -0.1%; in assay [5] it was -21.1%.

With `CC1OC(=O)C(C(C)C)NC(=O)C(C(C)C)OC(=O)C(C(C)C)NC(=O)C(C)OC(=O)C(C(C)C)NC(=O)C(C(C)C)OC(=O)C(C(C)C)NC(=O)C(C)OC(=O)C(C(C)C)NC(=O)C(C(C)C)OC(=O)C(C(C)C)NC1=O` (stereo not given), the growth inhibition in assay [1] is 31.9%; in assay [2], 38.8%; in assay [3] it was 45.9%; in assay [4] it was 16.8%; in assay [5], 42.5%.

On to `CN=NNc1nc[nH]c1C(N)=O`, for which the growth inhibition in assay [1] was 23.9%; in assay [2] it was 32.2%; in assay [3], 25.2%; in assay [4], 3.85%; in assay [5], 40.5%.

These data come from PubChem BioAssay (NCI).
